Test results taken from PubChem BioAssay (Tox21).
Several values for one entry are separate records, joined by “and”; a condition that tells them apart may be missing. Equal entries are not always repeated. Records with an inconclusive call do not appear. A call without a number means that no potency is given here. A structure can be active in one record and inactive in another. Activity calls are given as the source filed them. Calls follow the shape of the dose curve; as a rule, active = well fitted inhibition curve with a large enough effect in the repeat runs; inconclusive = weak or mixed curves; inactive = no such curve, though single readings can be large or run the other way.
Also: nearly all actives have a fitted effect of over 50% in size.
Potency is read from the fitted curve at half-maximal effect.

The compounds below were run against Cytochrome P450 2C9 (Homo sapiens) (UniProt P11712) (assay: Cytochrome P450 Family 2 Subfamily C Member 9 (CYP2C9) small molecule antagonists: luciferase reporter qHTS assay (AID 1671198)). Conditions: P450-Glo CYP2C9 enzyme assay, luciferin luminescence; series mostly up to 115 µM.
Sequence of Cytochrome P450 2C9 (Homo sapiens) (P11712 whole entry, looked up): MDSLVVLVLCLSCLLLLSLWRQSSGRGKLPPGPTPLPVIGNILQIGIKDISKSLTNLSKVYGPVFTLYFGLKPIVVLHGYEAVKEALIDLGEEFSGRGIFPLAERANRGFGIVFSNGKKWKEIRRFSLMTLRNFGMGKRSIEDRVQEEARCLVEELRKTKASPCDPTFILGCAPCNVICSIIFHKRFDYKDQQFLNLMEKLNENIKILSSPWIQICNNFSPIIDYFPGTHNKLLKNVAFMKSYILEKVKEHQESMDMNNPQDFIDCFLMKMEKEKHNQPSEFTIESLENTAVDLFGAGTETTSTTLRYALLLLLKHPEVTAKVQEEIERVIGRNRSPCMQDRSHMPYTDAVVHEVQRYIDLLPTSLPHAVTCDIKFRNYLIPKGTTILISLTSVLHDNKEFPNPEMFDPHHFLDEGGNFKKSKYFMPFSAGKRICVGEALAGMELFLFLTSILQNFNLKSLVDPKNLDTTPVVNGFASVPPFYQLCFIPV
Outline: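 Enzyme-substrate mix preincubated with compound 10 min at room temperature; reaction started with NADPH regeneration solution, 1 h 37C. Luminescent luciferin product read after 20 min detection reagent.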
`CCCCCCCCCCCCCCCC[N+](C)(C)Cc1ccccc1` was tested, and the Potency was 82.2 µM (active) and 36.2 µM (active) and 30.9 µM (active).
In the case of `Nc1ccc([N+](=O)[O-])cc1O`, the Potency is reported as 43.5 µM (active).
For `O=c1[nH]cc(F)c(=O)[nH]1`, the Potency was “inactive”.
`Cc1cc(C)nc(NS(=O)(=O)c2ccc(N)cc2)n1` was tested, and the Potency was “inactive”.
In the case of `CN(C)C(=S)SC(=S)N(C)C`, the Potency is reported as 36.5 µM (active) and 25.2 µM (active) and 34.7 µM (active).
In the case of `CS(=O)(=O)OCCCCOS(C)(=O)=O`, the Potency is reported as “inactive”.
With `Nc1ccc(O)c([N+](=O)[O-])c1` the Potency was 25 µM (active).
In the case of `OC[C@H]1O[C@H](O[C@]2(CCl)O[C@H](CCl)[C@@H](O)[C@@H]2O)[C@H](O)[C@@H](O)[C@H]1Cl`, the Potency is reported as “inactive”.
`CCN(CC)C(=O)c1cccc(C)c1` was tested, and the Potency was “inactive”.
`Cc1ncc([N+](=O)[O-])n1CCO` was tested, and the Potency was “inactive”.
`COc1ccc2cc(S(=O)(=O)N[C@H](CC(=O)N[C@H](Cc3ccc(CN4[C@H](C)CCC[C@@H]4C)cc3)C(=O)N(C)C(C)C)c3ccc4c(c3)OCO4)ccc2c1` was tested, and the Potency was 59.9 µM (active).
With `CC(O)(P(=O)(O)O)P(=O)(O)O` the Potency was “inactive”.
For `NC(=O)n1c(O)c(C(=O)c2cccs2)c2cc(Cl)ccc21`, the Potency was 12.3 µM (active).
With `C=C(C)C(=O)OCC(C)O` (configuration not stated) the Potency was “inactive”.
In the case of `COc1cccc(O)c1O`, the Potency is reported as “inactive”.
For `CCN(Cc1c(F)cccc1Cl)c1c([N+](=O)[O-])cc(C(F)(F)F)cc1[N+](=O)[O-]`, the Potency was 7.96 µM (active).
With `O=C1O[C@H]([C@@H](O)CO)C(O)=C1O` the Potency was “inactive”.
For `CC12CCC(CC1)C(C)(C)O2`, the Potency was “inactive”.
In the case of `CC(=O)C(=O)O`, the Potency is reported as “inactive”.
In the case of `Cc1cn([C@H]2C=C[C@@H](CO)O2)c(=O)[nH]c1=O`, the Potency is reported as “inactive”.
With `COc1ccc(CN(CCN(C)C)c2ccccn2)cc1` the Potency was “inactive”.
With `NS(=O)(=O)c1cc2c(cc1Cl)NCNS2(=O)=O` the Potency was “inactive”.
`Cc1c(C(=O)O)c(O)cc2c1C(=O)c1c(O)c([C@@H]3O[C@H](CO)[C@@H](O)[C@H](O)[C@H]3O)c(O)c(O)c1C2=O` was tested, and the Potency was 34.7 µM (active) and 39.9 µM (active).
With `CCOc1ccc(NC(C)=O)cc1` the Potency was “inactive”.
For `NC(=O)c1cccnc1`, the Potency was “inactive”.
With `O=C(O)CC(O)C(=O)O` (configuration not stated) the Potency was “inactive”.

Each compound was assayed against Cytochrome P450 1A2 (Homo sapiens) (UniProt P05177) (assay: Cytochrome P450 Family 1 Subfamily A Member 2 (CYP1A2) small molecule antagonists: luciferase reporter qHTS assay (AID 1671199)). Conditions: P450-Glo CYP1A2 enzyme, luciferin luminescence, 1 h; series mostly up to 115 µM.
Sequence of Cytochrome P450 1A2 (Homo sapiens) (P05177 whole entry, looked up): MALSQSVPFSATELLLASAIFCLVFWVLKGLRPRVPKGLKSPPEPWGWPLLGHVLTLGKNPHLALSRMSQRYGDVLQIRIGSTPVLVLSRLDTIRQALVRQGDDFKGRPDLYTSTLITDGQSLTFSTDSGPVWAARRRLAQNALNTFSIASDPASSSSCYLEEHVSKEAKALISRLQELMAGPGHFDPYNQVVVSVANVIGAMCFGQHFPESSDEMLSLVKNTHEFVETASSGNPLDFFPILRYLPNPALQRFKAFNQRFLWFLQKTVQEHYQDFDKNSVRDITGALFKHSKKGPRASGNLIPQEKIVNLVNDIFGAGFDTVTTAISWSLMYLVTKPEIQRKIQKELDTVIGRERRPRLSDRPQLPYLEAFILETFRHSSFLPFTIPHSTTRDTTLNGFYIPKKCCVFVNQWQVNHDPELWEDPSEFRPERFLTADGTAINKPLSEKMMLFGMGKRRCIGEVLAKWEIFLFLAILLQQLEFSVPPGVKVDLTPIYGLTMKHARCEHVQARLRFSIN
Outline: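 Signal from luciferin formed by CYP1A2 from a proluciferin substrate is read as luminescence, expressed in relative luminescence units. Compounds sit with enzyme 10 min, NADPH-driven reaction runs 1 h, all at room temperature.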
With `CN1CCC[C@H]1c1cccnc1` the Potency was “inactive”.
In the case of `CCCCCCCCCCCCCCCC[N+](C)(C)Cc1ccccc1`, the Potency is reported as 36.7 µM (active) and 72.3 µM (active) and inactive.
With `Nc1ccc([N+](=O)[O-])cc1O` the Potency was 42.3 µM (active).
For `O=c1[nH]cc(F)c(=O)[nH]1`, the Potency was 32.9 µM (active) and inactive.
For `C=CCc1ccc(O)c(OC)c1`, the Potency was 31.5 µM (active) and 39.9 µM (active).
For `Cc1cc(C)nc(NS(=O)(=O)c2ccc(N)cc2)n1`, the Potency was “inactive”.
In the case of `CN(C)C(=S)SC(=S)N(C)C`, the Potency is reported as 32.5 µM (active) and 39.9 µM (active) and 25.7 µM (active).
In the case of `CS(=O)(=O)OCCCCOS(C)(=O)=O`, the Potency is reported as “inactive”.
`Nc1ccc(O)c([N+](=O)[O-])c1` was tested, and the Potency was 48.5 µM (active).
In the case of `OC[C@H]1O[C@H](O[C@]2(CCl)O[C@H](CCl)[C@@H](O)[C@@H]2O)[C@H](O)[C@@H](O)[C@H]1Cl`, the Potency is reported as “inactive”.
In the case of `Cc1ncc([N+](=O)[O-])n1CCO`, the Potency is reported as “inactive”.
In the case of `COc1ccc2cc(S(=O)(=O)N[C@H](CC(=O)N[C@H](Cc3ccc(CN4[C@H](C)CCC[C@@H]4C)cc3)C(=O)N(C)C(C)C)c3ccc4c(c3)OCO4)ccc2c1`, the Potency is reported as “inactive”.
With `CC1(C)S[C@@H]2[C@H](NC(=O)[C@H](N)c3ccccc3)C(=O)N2[C@H]1C(=O)O` the Potency was “inactive”.
For `NC(=O)n1c(O)c(C(=O)c2cccs2)c2cc(Cl)ccc21`, the Potency was 15.5 µM (active).
For `C=C(C)C(=O)OCC(C)O` (configuration not stated), the Potency was “inactive”.
With `CCN(Cc1c(F)cccc1Cl)c1c([N+](=O)[O-])cc(C(F)(F)F)cc1[N+](=O)[O-]` the Potency was “inactive”.
For `O=C1O[C@H]([C@@H](O)CO)C(O)=C1O`, the Potency was “inactive and 19.5 µM (active)”.
In the case of `CC12CCC(CC1)C(C)(C)O2`, the Potency is reported as 31.3 µM (active) and inactive.
With `CC(=O)C(=O)O` the Potency was “inactive and 22.4 µM (active)”.
For `Cc1cn([C@H]2C=C[C@@H](CO)O2)c(=O)[nH]c1=O`, the Potency was “inactive”.
`COc1ccc(CN(CCN(C)C)c2ccccn2)cc1` was tested, and the Potency was “inactive”.
`Cc1c(C(=O)O)c(O)cc2c1C(=O)c1c(O)c([C@@H]3O[C@H](CO)[C@@H](O)[C@H](O)[C@H]3O)c(O)c(O)c1C2=O` was tested, and the Potency was 34.7 µM (active) and 39.9 µM (active) and inactive.
With `C1=CC2C3C=CC(C3)C2C1` (configuration not stated) the Potency was 57 µM (active).
For `CC1(C)O[C@@H]2C[C@H]3[C@@H]4CCC5=CC(=O)C=C[C@]5(C)[C@@]4(F)[C@@H](O)C[C@]3(C)[C@]2(C(=O)CO)O1`, the Potency was “inactive”.
For `NC(=O)c1cccnc1`, the Potency was “inactive”.
For `O=C(O)CC(O)C(=O)O` (configuration not stated), the Potency was “inactive and 35.6 µM (active)”.
